Results filed as inconclusive are left out. Activity calls are given as the source filed them. Calls come from the whole dose curve; as a rule, active = well fitted curve in the direction sought with a large enough effect; inconclusive = small, poorly fitted or top-dose-only effect, or another doubt; inactive = no such curve, though single readings can be large; an effect the other way counts as inactive or inconclusive.
Tests used:
[1] = target: Protein phosphatase 1D (Homo sapiens) (UniProt O15297); assay: RapidFire Mass Spectrometry qHTS Assay for Modulators of WT P53-Induced Phosphatase 1 (WIP1) (AID 1347424);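 note: amount of dephosphorylated VEPPL-S-QETFS peptide product formed by WIP1; series mostly up to about 63 µM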
Sequence of Protein phosphatase 1D (Homo sapiens) (O15297 whole entry, looked up): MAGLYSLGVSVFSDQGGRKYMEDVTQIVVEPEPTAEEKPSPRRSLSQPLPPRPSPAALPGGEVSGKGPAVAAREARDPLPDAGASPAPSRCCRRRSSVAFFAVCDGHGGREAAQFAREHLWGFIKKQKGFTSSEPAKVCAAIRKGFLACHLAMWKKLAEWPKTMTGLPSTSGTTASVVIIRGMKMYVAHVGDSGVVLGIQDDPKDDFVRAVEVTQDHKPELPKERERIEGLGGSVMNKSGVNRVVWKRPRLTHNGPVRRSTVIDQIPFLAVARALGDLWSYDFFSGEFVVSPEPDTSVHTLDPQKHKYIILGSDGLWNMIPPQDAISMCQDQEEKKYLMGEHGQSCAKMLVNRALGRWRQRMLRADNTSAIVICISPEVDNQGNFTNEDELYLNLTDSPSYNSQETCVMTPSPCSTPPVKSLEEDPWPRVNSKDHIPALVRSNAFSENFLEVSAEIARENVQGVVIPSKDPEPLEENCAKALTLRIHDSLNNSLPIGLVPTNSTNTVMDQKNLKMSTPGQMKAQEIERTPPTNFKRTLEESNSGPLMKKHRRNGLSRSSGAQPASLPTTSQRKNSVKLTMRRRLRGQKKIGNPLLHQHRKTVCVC
Procedure, shortened: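 10 nM WIP1 + cpd, 1 h RT; + 2 uM VEPPL-pS-QETFS, 5 min RT; stop 0.5% formic acid; labelled product standard 1 uM; RapidFire MS. Buffer 50 mM Tris pH 7.5, 30 mM MgCl2, 1 mM TCEP.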

[2] = target: Protein phosphatase 1D (Homo sapiens) (UniProt O15297); assay: Rhodamine-PBP qHTS Assay for Modulators of WT P53-Induced Phosphatase 1 (WIP1) (AID 1347425)
Procedure, shortened: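 WIP1 (5 nM final) was preincubated with compound for 1 hour at room temperature. It then dephosphorylated 10 uM VEPPL-pS-QETFS peptide in Tris-HCl pH 7.5 with 30 mM MgCl2. Released Pi was detected by 10 uM Rh-PBP fluorescence (ex 525/em 598 nm) read at 1-min intervals for 11 min, as delta f1 - f0.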

[3] = Primary qHTS for inhibitors of La Crosse Virus (LACV) - induced cell death in SH-SY5Y cells (AID 1508616);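 note: top concentration of the series differs between compounds; higher means more rescue of cells from virus-induced death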
Procedure, shortened: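 SH-SY5Y cells (6000/well) plated 24 h, then given compounds by pin transfer and LACV at 0.01 MOI for 6 days at 37C. Viability measured by ATPLite luminescence, normalized to infected DMSO and uninfected DMSO.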

[4] = target: Calcium and integrin-binding protein 1 (Homo sapiens) (UniProt Q99828); assay: Primary qHTS for Identification of Calcium Integrin Binding Protein 1 (CIB1) Competitor (AID 1508620);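 note: GST tagged CIB1 binding a fluorescein labelled alphaIIb integrin peptide tracer; top concentration of the series differs between compounds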
Sequence of Calcium and integrin-binding protein 1 (Homo sapiens) (Q99828 whole entry, looked up): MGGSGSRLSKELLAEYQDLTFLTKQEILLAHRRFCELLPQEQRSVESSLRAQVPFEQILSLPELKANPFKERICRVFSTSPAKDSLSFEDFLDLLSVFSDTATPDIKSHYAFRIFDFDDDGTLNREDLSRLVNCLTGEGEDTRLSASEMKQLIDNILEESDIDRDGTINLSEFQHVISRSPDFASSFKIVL
Procedure, shortened: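 CIB1-GST (1 uM final) and compound incubated 15 min at room temperature before adding FITC-alphaIIb peptide tracer (100 nM final). Competition for binding read by fluorescence polarization (ex 480, em 540) after another 15 min at room temperature.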

Measured: Potency

CCOCCn1c(N2CCCN(C)CC2)nc2ccccc21
inactive: [1] | [2] | [3] | [4]

CO[C@H]1C=CO[C@@]2(C)Oc3c(C)c(O)c4c(O)c(c(/C=N/N5CCN(C)CC5)c(O)c4c3C2=O)NC(=O)/C(C)=C\C=C[C@H](C)[C@H](O)[C@@H](C)[C@@H](O)[C@@H](C)[C@H](OC(C)=O)[C@@H]1C
inactive: [1] | [2] | [3] | [4]

CC(C)Cn1cnc2c1c(=O)n(C)c(=O)n2C
inactive: [1] | [2] | [3] | [4]

COc1ccc(CCN(C)CCCN2CCc3cc(OC)c(OC)cc3CC2=O)cc1OC
inactive: [1] | [2] | [3] | [4]

O=[N+]([O-])c1cccc(S(=O)(=O)NCCNS(=O)(=O)c2cccc([N+](=O)[O-])c2)c1
inactive: [1] | [2] | [3] | [4]

CC(=O)O[C@]1(C(C)=O)CC[C@H]2[C@@H]3C=C(Cl)C4=CC(=O)CC[C@]4(C)[C@H]3CC[C@@]21C
inactive: [1] | [2] | [3] | [4]

CCCCC(CC)CN1CN(CC(CC)CCCC)CC(C)(N)C1 (stereo not given)
inactive: [1] | [2] | [3] | [4]

CCOC(=O)Nc1ccc2c(c1)N(C(=O)CCN1CCOCC1)c1ccccc1S2
inactive: [1] | [2] | [3] | [4]

CC(C)Cc1ccc(CC(=O)O)cc1
inactive: [1] | [2] | [3] | [4]

O=S(=O)(O)c1ccc(O)cc1
inactive: [1] | [2] | [3] | [4]

O=C(O)P(=O)(O)O
inactive: [1] | [2] | [3] | [4]

COc1ccccc1N1CCN(CCCCNC(=O)c2ccc(-c3ccc(C(C)=O)cc3)cc2)CC1
inactive: [1] | [2] | [3] | [4]

CCN1CCN(C(=O)N[C@@H](C(=O)N[C@@H]2C(=O)N3C(C(=O)O)=C(CSc4nnnn4C)CS[C@H]23)c2ccc(O)cc2)C(=O)C1=O
inactive: [1] | [2] | [3] | [4]

CCCCC(CC)COC(=O)/C=C/c1ccc(OC)cc1 (stereo not given)
inactive: [1] | [2] | [3] | [4]

NCCNc1cccc2ccccc12
inactive: [1] | [2] | [3] | [4]

NC(=O)c1ccccc1O
inactive: [1] | [2] | [3] | [4]

CCN(CC)CCOC(=O)C(Cc1cccc2ccccc12)CC1CCCO1 (stereo not given)
inactive: [1] | [2] | [3] | [4]

CCCCCCCCCCCCCC[N+](C)(C)Cc1ccccc1
inactive: [1] | [2] | [3] | [4]

O=C(NC1CCN(CCc2c[nH]c3ccccc23)CC1)c1ccccc1
inactive: [1] | [2] | [3] | [4]

Oc1ccccc1C=NCc1ccccc1
inactive: [1] | [2] | [3] | [4]

C[C@@H](O)[C@H]1C(=O)N2C(C(=O)O)=C(S[C@@H]3CN[C@H](CNS(N)(=O)=O)C3)[C@H](C)[C@H]12
inactive: [1] | [2] | [3] | [4]

Nc1nc(Cl)nc2c1ncn2[C@@H]1O[C@H](CO)[C@@H](O)[C@@H]1F
inactive: [1] | [2] | [3] | [4]

CC(=O)Nc1ccc(S(=O)(=O)Nc2ccc([N+](=O)[O-])cc2)cc1
inactive: [1] | [2] | [3] | [4]

FC1(F)C(F)(F)C(F)(F)C2(F)C(F)(F)C(F)(F)C(F)(F)C(F)(F)C2(F)C1(F)F (stereo not given)
inactive: [1] | [2] | [3] | [4]

CC1(C)OC[C@@H]2O[C@@]3(C(=O)O)OC(C)(C)O[C@H]3[C@@H]2O1
inactive: [1] | [2] | [3] | [4]

CCCCOC(=O)CC(CC(=O)OCCCC)(OC(C)=O)C(=O)OCCCC
inactive: [1] | [2] | [3] | [4]

CN(C)CCC[C@@]1(c2ccc(F)cc2)OCc2cc(C#N)ccc21
inactive: [1] | [2] | [3] | [4]

CCc1nn(CCCN2CCN(c3cccc(Cl)c3)CC2)c(=O)n1CCOc1ccccc1
inactive: [1] | [2] | [3] | [4]

CC(CNC1CCCCC1)OC(=O)c1ccccc1 (stereo not given)
inactive: [1] | [2] | [3] | [4]

Nc1ccc(C(=O)NCC(=O)O)cc1
inactive: [1] | [2] | [3] | [4]

OC[C@H]1O[C@@H]2O[C@H]3[C@H](O)[C@@H](O)[C@@H](O[C@H]4[C@H](O)[C@@H](O)[C@@H](O[C@H]5[C@H](O)[C@@H](O)[C@@H](O[C@H]6[C@H](O)[C@@H](O)[C@@H](O[C@H]7[C@H](O)[C@@H](O)[C@@H](O[C@H]8[C@H](O)[C@@H](O)[C@@H](O[C@H]1[C@H](O)[C@H]2O)O[C@@H]8CO)O[C@@H]7CO)O[C@@H]6CO)O[C@@H]5CO)O[C@@H]4CO)O[C@@H]3CO
inactive: [1] | [2] | [3] | [4]

C#C[C@]1(O)CC[C@H]2[C@@H]3[C@H](C)CC4=C(CCC(=O)C4)[C@H]3CC[C@@]21C
inactive: [1] | [2] | [3] | [4]

CN1CCN(C2=Nc3ccccc3Sc3ccc(Cl)cc32)CC1
inactive: [1] | [2] | [3] | [4]

NC(=S)N/N=C/c1cccnc1
inactive: [1] | [2] | [3] | [4]

CCc1cc(Cl)c(OC)c(C(=O)NC[C@@H]2CCCN2CC)c1O
inactive: [1] | [2] | [3] | [4]

From PubChem BioAssay (NCATS)
